Out of some 390,000 compounds screened, about 910 (0.23%) were called active. About 5% were inconclusive and are not listed. This is one part of a sample in which actives are shown more often than they occur. A number with no mark means an inactive call. The call rests on the fitted dose curve; in most records, active means well fitted inhibition curve with a large enough effect; inconclusive means small, poorly fitted or top-dose-only effect; inactive means no such curve, though single readings can be large or run the other way.
target: Ubiquitin carboxyl-terminal hydrolase 1 (Homo sapiens) (UniProt O94782); assay: Inhibitors of USP1/UAF1: Primary Screen; conditions: recombinant USP1/UAF1, Ub-Rhodamine cleavage fluorescence; series mostly up to 57.1 µM; activity change, negative = inhibition: at the top concentration; further: nearly all actives have a fitted effect of over 60% in size
Sequence (O94782 whole entry, looked up): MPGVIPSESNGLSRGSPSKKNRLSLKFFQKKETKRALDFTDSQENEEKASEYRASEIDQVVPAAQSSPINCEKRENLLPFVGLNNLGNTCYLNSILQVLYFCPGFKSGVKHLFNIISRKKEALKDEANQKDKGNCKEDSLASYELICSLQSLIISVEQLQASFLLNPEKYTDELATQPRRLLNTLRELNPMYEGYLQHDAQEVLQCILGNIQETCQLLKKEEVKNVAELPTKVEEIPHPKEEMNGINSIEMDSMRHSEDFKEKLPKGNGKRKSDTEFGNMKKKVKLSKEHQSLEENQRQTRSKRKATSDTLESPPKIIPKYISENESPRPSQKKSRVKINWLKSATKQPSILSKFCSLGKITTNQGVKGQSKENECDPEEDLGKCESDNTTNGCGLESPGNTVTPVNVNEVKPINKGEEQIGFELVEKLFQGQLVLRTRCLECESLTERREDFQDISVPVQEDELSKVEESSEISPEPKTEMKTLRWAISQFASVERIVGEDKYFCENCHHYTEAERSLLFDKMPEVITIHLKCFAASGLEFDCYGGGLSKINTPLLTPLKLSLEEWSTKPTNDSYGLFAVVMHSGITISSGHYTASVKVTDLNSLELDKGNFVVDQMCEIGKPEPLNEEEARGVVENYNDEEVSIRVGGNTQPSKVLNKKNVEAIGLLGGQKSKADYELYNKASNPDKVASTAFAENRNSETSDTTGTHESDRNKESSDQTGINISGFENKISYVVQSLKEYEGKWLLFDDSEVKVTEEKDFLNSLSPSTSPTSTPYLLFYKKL
Text: Deubiquitinating enzymes (DUBs) are a class of enzymes that can cleave isopeptide bond formed between the C-terminal carboxylate of ubiquitin and a lysine side-chain amino group on the target protein. Among them, ubiquitin specific proteases (USPs) constitute the largest DUB family. Human USPs are emerging as promising targets for pharmacological intervention because of their connection to a number of human diseases, including prostate, colon and breast cancer (1, 2), pediatric acute lymphoblastic leukemia (3), and familial cylindromatosis (4). The advantage of inhibiting USPs lies in the potential specificity of therapeutic intervention that can lead to better efficacy and reduce nonspecific side effects. In a collaboration between the University of Delaware and the NIH Chemical Genomics Center, a high-throughput screen assay was developed to screen for USP1/UAF1 inhibitors. This miniaturized assay has a fluorescent read-out and is used to screen the NIH Molecular Libraries Small Molecule Repository (MLSMR) in order to identify a small molecule that inhibits USP1. NIH Chemical Genomics Center [NCGC] NIH Molecular Libraries Probe Centers Network [MLPCN] MLPCN Grant: DA030552 Assay Submitter (PI): Zhihao Zhuang, University of Delaware 1. Priolo, C., et al. (2006) The isopeptidase USP2a protects human prostate cancer from apoptosis. Cancer Res 66, 8625-8632 2. Popov, N., et al. (2007) The ubiquitin-specific protease USP28 is required for MYC stability. Nat Cell Biol 9, 765-774 3. De Pitta, C., et al. (2005) A leukemia-enriched cDNA microarray platform identifies new transcripts with relevance to the biology of pediatric acute lymphoblastic leukemia. Haematologica 90, 890-898 4. Kovalenko, A., et al. (2003) The tumour suppressor CYLD negatively regulates NF-kappaB signalling by deubiquitination. Nature 424, 801-805
3 microliters of reagents (buffer in columns 3 and 4 as negative control and 1nM USP1/UAF1 complex in columns 1, 2, and 5-48) are dispensed into Greiner black solid bottom 1536-well assay plates. Compounds are then transferred via Kalypsys pin tool equipped with 1536-pin array (10nl slotted pins, V&P Scientific, San Diego, CA). Following an incubation step of 15 min at room temperature, 1ul of Ub-Rho substrate (150nM final concentration) is added to initiate the reaction. The plates are immediately centrifuged at 1000 rpm for 15 seconds, and subsequently transferred to a ViewLux high-throughput CCD imager (PerkinElmer) wherein kinetic measurements of fluorescence are acquired using 480 nm excitation/540 nm emission filter set (6 reads every 60 seconds, see Table 1). All reagents are diluted in an assay buffer consisting of 50mM HEPES (pH 7.8), 0.5mM EDTA, 0.1 mg/ml BSA, 1mM TCEP, and 0.01% Tween-20.
On the % scale 0 is the no-effect control and ±100 the full control effect; potency means the concentration at half of the fitted maximal effect.

Compound	activity change, negative = inhibition [%]	Potency
COc1cc(Cn2c(N)c(C(=O)NCc3ccco3)c3nc4ccccc4nc32)cc(OC)c1OC		22.4 µM (active)
Cc1ncoc1C(=O)NCC1=C(c2cccc3ccccc23)C[C@@H]2CC[C@H]1N2Cc1ccco1	-26.1	
Cc1ccc(OC(=O)N(C)C[C@@H]2OCc3cnnn3CCCC(=O)N([C@H](C)CO)C[C@@H]2C)cc1	-16.6	
O=C1NC(=O)N(c2ccccc2)C(=O)/C1=C/c1ccc([N+](=O)[O-])s1		28.2 µM (active)
O=C1C2CCN(CC2)C1(CO)CO	-25.6	
Cc1c(C(=O)O)cccc1-n1c(C)cc(/C=C2\C(=O)NC(=O)N(c3ccc4c(c3)OCO4)C2=O)c1C	-1.73	
CN(C)CC1Oc2ccccc2OC1(O)c1ccccc1 (stereo not given)	-24	
C[N+](C)(C)CCOP(=O)([O-])OC[C@H](O)CO	1.6	
Cc1ccc(-n2c(/C=C/c3cccc(C(F)(F)F)c3)nc3ccccc3c2=O)cc1	-2.31	
COc1cccc(N2C(=O)NC(=O)/C(=C\c3cn(C)c4ccccc34)C2=O)c1		11.2 µM (active)
COc1cc(C2c3cc4c(cc3C(O)C3COC(=O)C23)OCO4)cc(OC)c1OC (stereo not given)	-15.3	
COC(=O)C1=C(c2ccccc2)C[C@@H]2CC[C@H]1N2C(=O)NCc1ccco1	-13.6	
Cn1cc(/C=C/c2nc3ccccc3c(=O)n2-c2ccccc2)c2ccccc21	-33.4	
COC(=O)C1=C(c2ccc(OCc3ccccc3)cc2)C[C@@H]2CC[C@H]1N2C(=O)NCc1cccc(F)c1	-16.5	
CC(=O)C1(O)CCC2C3CCC4=C(Cl)C(=O)CCC4(C)C3CCC21C (stereo not given)	-6.63	

From PubChem BioAssay AID743255 (National Center for Advancing Translational Sciences (NCATS), 2014)
